From the supplement of paper PMC10849652
The full data set covers some 8,800 targets. This sample favours those with a hit. About 0.5% of all pairs of compound and target were hits. A number with no mark means an inactive call.

Assays:
Assay in all cases: log2 fold change, soluble protein after heating vs DMSO (PISA); higher = thermal stabilisation; K562 lysate, 10 uM; active = over 0.2 and 3.5 SD of the protein, either way, in both replicates (recomputed)
erlotinib = compound: C#Cc1cccc(Nc2ncnc3cc(OCCOC)c(OCCOC)cc23)c1 [erlotinib]
Method in brief: (§1)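 A 30 min treatment with 10 μM compound was applied to crude K562 extract at 1 mg/mL protein in PBS pH 7.4 with 1 mM MgCl2. Heating for 3 min spanned 48°C-58°C, after which aliquots were pooled, adjusted to 0.5% NP-40 at 4°C and spun at 21,000xg for 90 min. TMTpro 16plex LC-MS/MS of the supernatant, with channel sums equalised, gave values recorded as log-two fold change in thermal stability against solvent controls, from duplicates.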

[1] = compound: C/C(=N\NC(=O)C1=CC(=CC=C1)S(=O)(=O)N2CCOCC2)/C3=C(C=CC(=C3)Cl)O
Method in brief: as §1

[2] = compound: C1=CC(=CC=C1C2=NC3=C(N2)C=C(C=C3)C(=O)N)OC4=CC=C(C=C4)Cl
Method in brief: as §1

[3] = compound: C1=CC2=C(C=CC(=C2)/C=C\3/C(=O)NC(=NCC4=CC=CS4)S3)N=C1
Method in brief: as §1

[4] = compound: C1=CC2=NC=CN=C2C=C1/C=C/3\C(=O)NC(=O)S3
Method in brief: as §1

[5] = compound: C1=CC=C(C=C1)C2=NC(=C(N2)C3=CC=NC=C3)C4=CC(=C(C=C4)Cl)O
Method in brief: as §1

[6] = compound: C1=CC=C2C(=C1)C3=NNC4=CC=CC(=C43)C2=O
Method in brief: as §1

[7] = compound: C1CCN(C1)C(=O)NC2=CC=CC(=C2)NC3=NC=C(C(=N3)NCCC4=CN=CN4)Br
Method in brief: as §1

[8] = compound: C1CN(CCC1(CC2=CC=C(C=C2)Cl)N)C3=NC=NC4=C3C=CN4
Method in brief: as §1

IRAK-1-4 Inhibitor I = compound: C1COCCN1CCN2C3=CC=CC=C3N=C2NC(=O)C4=CC(=CC=C4)[N+](=O)[O-] [IRAK-1-4 Inhibitor I]
Method in brief: as §1

ibrutinib = compound: C=CC(=O)N1CCC[C@@H](n2nc(-c3ccc(Oc4ccccc4)cc3)c3c(N)ncnc32)C1 [ibrutinib]
Method in brief: as §1

[9] = compound: CC(=O)c1cnc2ccc(-c3cc(Cl)c(O)c(Cl)c3)nc2c1N[C@H]1CC[C@H](CN(C)C)CC1
Method in brief: as §1

ralimetinib = compound: CC(C)(C)Cn1c(N)nc2ccc(-c3[nH]c(C(C)(C)C)nc3-c3ccc(F)cc3)nc21 [ralimetinib]
Method in brief: as §1

[10] = compound: CC(C)(O)CC(=O)NCCn1ccc2ncnc(Nc3ccc(Oc4cccc(C(F)(F)F)c4)c(Cl)c3)c21
Method in brief: as §1

[11] = compound: CC(C)C1=C2N=C(C=C(N2N=C1)NCC3=CC=CC=C3)NCCCCCCN
Method in brief: as §1

[12] = compound: CC1=C(C(CC(=O)N1)C2=CC=C(C=C2)C(F)(F)F)C(=O)NC3=C(C=C4C(=C3)C=NN4)F
Method in brief: as §1

[13] = compound: CC1=C(C2=C(C=C1)C(=O)C3=CC=CC=C3N2CCCN)C
Method in brief: as §1

[14] = compound: CC1=C(C=C(C=C1)NC(=O)C2=CC(=CC=C2)C(C)(C)C#N)NC3=CC4=C(C=C3)N=CN(C4=O)C
Method in brief: as §1

[15] = compound: CC1=C(C=C(C=C1)NC(=O)C2=CC(=CC=C2)N(C)C)NC(=O)C3=CC=C(C=C3)O
Method in brief: as §1

[16] = compound: CC1=CC=C(C=C1)SC2=C3C=C(SC3=CN=C2)C(=O)N
Method in brief: as §1

Chain of UniProt Q8N1F7 (Q8N1F7 whole entry, looked up): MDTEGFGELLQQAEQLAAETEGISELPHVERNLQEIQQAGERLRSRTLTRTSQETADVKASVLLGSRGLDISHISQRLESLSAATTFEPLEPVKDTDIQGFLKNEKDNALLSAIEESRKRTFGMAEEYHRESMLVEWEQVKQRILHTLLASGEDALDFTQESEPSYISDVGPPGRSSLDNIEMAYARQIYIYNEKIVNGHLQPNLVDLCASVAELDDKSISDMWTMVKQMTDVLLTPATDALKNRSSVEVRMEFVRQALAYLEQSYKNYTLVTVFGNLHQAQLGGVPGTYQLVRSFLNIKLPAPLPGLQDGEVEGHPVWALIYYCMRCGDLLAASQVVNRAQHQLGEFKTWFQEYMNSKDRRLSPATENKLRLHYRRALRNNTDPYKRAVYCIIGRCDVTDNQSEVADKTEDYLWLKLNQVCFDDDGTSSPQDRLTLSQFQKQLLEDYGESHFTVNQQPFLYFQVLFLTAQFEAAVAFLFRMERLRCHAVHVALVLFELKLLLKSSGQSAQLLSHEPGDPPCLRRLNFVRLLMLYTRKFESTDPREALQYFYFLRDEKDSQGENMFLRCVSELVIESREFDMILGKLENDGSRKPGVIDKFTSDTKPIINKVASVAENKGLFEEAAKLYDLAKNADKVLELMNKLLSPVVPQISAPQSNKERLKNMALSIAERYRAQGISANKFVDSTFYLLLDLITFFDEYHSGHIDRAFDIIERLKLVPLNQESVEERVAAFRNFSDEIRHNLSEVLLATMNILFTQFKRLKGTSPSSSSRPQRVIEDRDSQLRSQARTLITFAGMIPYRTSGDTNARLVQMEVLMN
Chain of UniProt Q96NT1 (Q96NT1 whole entry, looked up): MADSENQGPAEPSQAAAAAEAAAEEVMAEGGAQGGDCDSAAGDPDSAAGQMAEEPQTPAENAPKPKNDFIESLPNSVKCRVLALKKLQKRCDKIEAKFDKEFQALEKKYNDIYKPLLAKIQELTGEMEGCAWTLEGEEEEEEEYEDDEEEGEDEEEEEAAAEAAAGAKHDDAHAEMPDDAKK
Chain of UniProt Q9BZF3 (Q9BZF3 whole entry, looked up): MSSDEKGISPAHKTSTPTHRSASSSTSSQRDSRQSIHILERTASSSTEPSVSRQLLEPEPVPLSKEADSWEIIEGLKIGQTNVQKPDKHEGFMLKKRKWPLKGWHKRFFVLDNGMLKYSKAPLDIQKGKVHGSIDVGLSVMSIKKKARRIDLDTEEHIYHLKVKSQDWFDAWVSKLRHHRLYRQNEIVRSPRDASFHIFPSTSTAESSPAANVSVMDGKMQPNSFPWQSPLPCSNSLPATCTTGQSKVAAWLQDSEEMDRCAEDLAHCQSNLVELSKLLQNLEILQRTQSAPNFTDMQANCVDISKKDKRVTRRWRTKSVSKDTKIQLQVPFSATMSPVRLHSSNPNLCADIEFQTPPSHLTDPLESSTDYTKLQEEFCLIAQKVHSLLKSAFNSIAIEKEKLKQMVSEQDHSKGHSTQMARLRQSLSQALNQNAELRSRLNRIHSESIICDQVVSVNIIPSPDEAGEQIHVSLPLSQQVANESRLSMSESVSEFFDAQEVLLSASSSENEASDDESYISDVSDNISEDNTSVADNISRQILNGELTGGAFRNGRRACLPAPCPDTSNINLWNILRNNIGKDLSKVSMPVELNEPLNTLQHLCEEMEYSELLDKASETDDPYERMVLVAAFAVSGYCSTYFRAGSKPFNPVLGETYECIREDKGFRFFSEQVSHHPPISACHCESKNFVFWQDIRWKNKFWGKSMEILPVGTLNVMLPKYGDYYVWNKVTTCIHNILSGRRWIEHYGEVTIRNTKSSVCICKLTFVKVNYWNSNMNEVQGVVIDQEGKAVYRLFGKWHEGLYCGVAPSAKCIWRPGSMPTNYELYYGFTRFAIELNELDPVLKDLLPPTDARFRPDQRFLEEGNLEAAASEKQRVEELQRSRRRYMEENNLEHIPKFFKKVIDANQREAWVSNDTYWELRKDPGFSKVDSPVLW
Chain of UniProt O00221 (O00221 whole entry, looked up): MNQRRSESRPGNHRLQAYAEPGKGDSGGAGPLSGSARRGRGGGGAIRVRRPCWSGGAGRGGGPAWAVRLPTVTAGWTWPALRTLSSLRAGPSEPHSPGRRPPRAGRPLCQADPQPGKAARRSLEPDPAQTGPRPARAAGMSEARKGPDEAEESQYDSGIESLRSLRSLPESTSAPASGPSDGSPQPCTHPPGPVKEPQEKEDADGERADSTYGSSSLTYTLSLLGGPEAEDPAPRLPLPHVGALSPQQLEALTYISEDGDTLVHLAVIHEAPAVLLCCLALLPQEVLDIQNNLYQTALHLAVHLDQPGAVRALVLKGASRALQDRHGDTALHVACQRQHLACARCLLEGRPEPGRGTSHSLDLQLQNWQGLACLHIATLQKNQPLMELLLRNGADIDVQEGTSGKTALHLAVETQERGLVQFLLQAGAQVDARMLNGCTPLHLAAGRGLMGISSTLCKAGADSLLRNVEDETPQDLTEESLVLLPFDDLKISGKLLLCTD
Chain of UniProt P80303 (P80303 whole entry, looked up): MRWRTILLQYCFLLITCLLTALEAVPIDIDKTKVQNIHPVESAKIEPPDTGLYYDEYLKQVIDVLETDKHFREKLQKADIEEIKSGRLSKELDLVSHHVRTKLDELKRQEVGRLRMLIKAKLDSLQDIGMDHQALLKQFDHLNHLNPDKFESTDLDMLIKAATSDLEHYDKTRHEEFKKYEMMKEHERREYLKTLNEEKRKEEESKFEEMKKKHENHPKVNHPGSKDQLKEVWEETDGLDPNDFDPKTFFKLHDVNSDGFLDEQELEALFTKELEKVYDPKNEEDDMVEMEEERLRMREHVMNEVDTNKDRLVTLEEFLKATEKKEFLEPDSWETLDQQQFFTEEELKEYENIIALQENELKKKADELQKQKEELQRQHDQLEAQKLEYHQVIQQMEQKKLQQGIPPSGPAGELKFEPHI
Chain of UniProt Q8TEM1 (Q8TEM1 whole entry, looked up): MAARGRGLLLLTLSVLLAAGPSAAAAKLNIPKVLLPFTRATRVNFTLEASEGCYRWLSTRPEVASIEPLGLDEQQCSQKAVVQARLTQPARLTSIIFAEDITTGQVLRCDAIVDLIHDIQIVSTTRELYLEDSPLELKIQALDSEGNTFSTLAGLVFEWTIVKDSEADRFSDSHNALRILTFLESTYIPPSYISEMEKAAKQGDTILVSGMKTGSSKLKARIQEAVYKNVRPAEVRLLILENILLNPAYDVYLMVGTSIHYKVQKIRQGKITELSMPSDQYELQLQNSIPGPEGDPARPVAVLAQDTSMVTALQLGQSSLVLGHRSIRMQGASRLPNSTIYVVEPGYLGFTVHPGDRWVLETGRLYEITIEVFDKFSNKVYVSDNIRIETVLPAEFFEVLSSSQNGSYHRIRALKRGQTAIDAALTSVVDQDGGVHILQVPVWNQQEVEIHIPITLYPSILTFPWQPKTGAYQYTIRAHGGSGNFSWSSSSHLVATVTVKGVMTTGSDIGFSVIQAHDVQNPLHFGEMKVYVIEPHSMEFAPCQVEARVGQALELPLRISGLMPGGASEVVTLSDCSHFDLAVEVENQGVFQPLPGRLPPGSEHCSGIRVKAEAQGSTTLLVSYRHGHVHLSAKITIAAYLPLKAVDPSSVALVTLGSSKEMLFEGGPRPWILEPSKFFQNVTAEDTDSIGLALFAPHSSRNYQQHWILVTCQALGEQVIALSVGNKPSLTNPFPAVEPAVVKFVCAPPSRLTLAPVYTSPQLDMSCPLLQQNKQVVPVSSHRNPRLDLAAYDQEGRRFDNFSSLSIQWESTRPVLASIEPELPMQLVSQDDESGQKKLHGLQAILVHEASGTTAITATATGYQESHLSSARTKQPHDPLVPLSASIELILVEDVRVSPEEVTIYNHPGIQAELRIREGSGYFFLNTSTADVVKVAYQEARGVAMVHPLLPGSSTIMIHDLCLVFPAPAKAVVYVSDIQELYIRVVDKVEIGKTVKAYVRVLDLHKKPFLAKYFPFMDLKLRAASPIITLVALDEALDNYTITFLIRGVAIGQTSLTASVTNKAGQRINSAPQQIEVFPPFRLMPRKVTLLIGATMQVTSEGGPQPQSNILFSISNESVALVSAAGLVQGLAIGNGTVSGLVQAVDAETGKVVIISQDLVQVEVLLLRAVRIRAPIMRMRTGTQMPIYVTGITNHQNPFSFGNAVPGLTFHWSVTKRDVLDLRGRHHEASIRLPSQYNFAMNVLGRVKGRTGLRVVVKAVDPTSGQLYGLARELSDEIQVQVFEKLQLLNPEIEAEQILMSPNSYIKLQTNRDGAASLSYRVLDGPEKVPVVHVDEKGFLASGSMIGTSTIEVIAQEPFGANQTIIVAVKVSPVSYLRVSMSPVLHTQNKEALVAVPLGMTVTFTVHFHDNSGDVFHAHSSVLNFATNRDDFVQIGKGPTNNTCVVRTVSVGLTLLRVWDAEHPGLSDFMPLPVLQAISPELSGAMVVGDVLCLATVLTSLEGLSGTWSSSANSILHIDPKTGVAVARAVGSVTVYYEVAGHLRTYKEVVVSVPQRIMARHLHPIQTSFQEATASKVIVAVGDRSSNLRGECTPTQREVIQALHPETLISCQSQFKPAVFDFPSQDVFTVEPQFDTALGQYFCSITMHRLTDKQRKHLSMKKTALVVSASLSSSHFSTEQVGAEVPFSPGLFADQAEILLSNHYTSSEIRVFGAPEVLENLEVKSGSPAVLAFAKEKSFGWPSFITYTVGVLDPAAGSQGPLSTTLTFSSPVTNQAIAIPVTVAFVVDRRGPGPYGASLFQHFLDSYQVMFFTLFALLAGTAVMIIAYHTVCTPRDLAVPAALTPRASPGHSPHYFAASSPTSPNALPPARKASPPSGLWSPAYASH
Chain of UniProt Q8TDX7 (Q8TDX7 whole entry, looked up): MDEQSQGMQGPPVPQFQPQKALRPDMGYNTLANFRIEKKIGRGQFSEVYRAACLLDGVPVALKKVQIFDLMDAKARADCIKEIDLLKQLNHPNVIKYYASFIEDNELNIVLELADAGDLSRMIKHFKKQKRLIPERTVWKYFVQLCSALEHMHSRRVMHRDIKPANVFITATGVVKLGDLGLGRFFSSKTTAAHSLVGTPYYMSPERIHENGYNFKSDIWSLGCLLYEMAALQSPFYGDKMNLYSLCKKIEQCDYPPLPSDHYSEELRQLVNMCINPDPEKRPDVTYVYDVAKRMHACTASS

| Target | log2 fold change (erlotinib) | log2 fold change [1] | log2 fold change [2] | log2 fold change [3] | log2 fold change [4] | log2 fold change [5] | log2 fold change [6] | log2 fold change [7] | log2 fold change [8] | log2 fold change (IRAK-1-4 Inhibitor I) | log2 fold change (ibrutinib) | log2 fold change [9] | log2 fold change (ralimetinib) | log2 fold change [10] | log2 fold change [11] | log2 fold change [12] | log2 fold change [13] | log2 fold change [14] | log2 fold change [15] | log2 fold change [16] |
| --- | --- | --- | --- | --- | --- | --- | --- | --- | --- | --- | --- | --- | --- | --- | --- | --- | --- | --- | --- | --- |
| NAP1L5 (UniProt Q96NT1) | -0.003 | -0.023 | 0.017 | -0.014 | -0.014 | 0.084 | -0.116 | -0.057 | 0 | -0.059 | -0.056 | 0.018 | -0.034 | 0.034 | -0.037 | -0.036 | -0.045 | -0.13 | -0.036 | -0.009 |
| NUMB (UniProt P49757) | -0.029 | 0.01 | 0.044 | -0.052 | -0.009 | -0.009 | -0.029 | -0.107 | -0.043 | 0.022 | 0.03 | 0.005 | 0.021 | -0.055 | 0.003 | -0.007 | -0.015 | 0.081 | 0.004 | -0.005 |
| NUF2 (UniProt Q9BZD4) | 0.009 | 0.006 | -0.012 | 0.03 | -0.002 | -0.047 | -0.047 | -0.039 | -0.004 | -0.039 | -0.052 | -0.051 | 0.03 | 0.015 | -0.001 | 0.018 | 0.027 | -0.011 | 0.044 | 0.009 |
| MVB12A (UniProt Q96EY5) | 0.027 | -0.049 | 0.022 | -0.001 | -0.024 | -0.001 | -0.046 | -0.089 | -0.003 | -0.001 | 0.049 | 0.009 | -0.008 | 0.001 | -0.003 | -0.015 | 0.033 | -0.015 | 0.043 | 0.02 |
| NONO (UniProt Q15233) | 0.021 | -0.048 | 0 | -0.006 | -0.017 | 0.025 | -0.027 | 0.014 | 0.002 | 0.005 | -0.013 | 0.006 | 0.008 | -0.002 | 0.006 | -0.006 | -0.006 | -0.016 | 0.015 | 0.014 |
| MT-CYB (UniProt P00156) | 0.076 | 0.141 | 0.027 | 0.024 | 0.015 | -0.229 | 0.126 | -0.105 | 0.025 | 0.028 | 0.133 | -0.055 | 0.001 | -0.064 | -0.094 | 0.03 | -0.107 | 0.039 | -0.093 | 0.198 |
| NFKBIE (UniProt O00221) | 0.014 | -0.009 | -0.117 | 0.059 | -0.022 | 0.059 | -0.026 | -0.078 | 0.081 | 0.119 | -0.018 | 0.054 | -0.008 | -0.059 | -0.05 | 0.015 | -0.044 | 0.027 | 0.05 | 0.018 |
| NUP93 (UniProt Q8N1F7) | 0.025 | 0.058 | -0.042 | 0.021 | 0.032 | -0.022 | -0.049 | 0.002 | 0.015 | -0.022 | -0.013 | 0.007 | 0.036 | -0.015 | 0 | 0.027 | 0.019 | -0.029 | 0.036 | 0 |
| NUP210 (UniProt Q8TEM1) | -0.018 | -0.019 | -0.049 | 0.036 | -0.004 | -0.046 | -0.157 | -0.008 | -0.001 | -0.009 | -0.029 | -0.01 | -0.011 | -0.075 | -0.005 | 0.024 | -0.017 | -0.005 | -0.027 | -0.012 |
| NCOR2 (UniProt C9J0Q5) | 0.044 | 0.033 | 0.04 | -0.082 | -0.008 | 0.054 | -0.173 | -0.002 | 0.049 | 0.032 | -0.002 | -0.001 | -0.026 | -0.056 | -0.034 | 0.046 | 0.022 | -0.064 | -0.014 | -0.04 |
| MYCBP2 (UniProt O75592) | 0.01 | 0 | 0.031 | 0.008 | -0.008 | 0.031 | -0.023 | 0.004 | 0.03 | 0.022 | 0.014 | -0.027 | 0.033 | -0.085 | 0.014 | 0.016 | -0.028 | 0.028 | 0.036 | -0.033 |
| OSBPL6 isoform 5 (UniProt Q9BZF3) | 0.182 | 0.398 (active) | 0.09 | -0.006 | -0.012 | 0.257 | 0.107 | -0.029 | -0.015 | -0.08 | 0.118 | -0.031 | 0.23 | -0.042 | 0.098 | -0.032 | 0.016 | 0.015 | -0.013 | 0.01 |
| NUCB2 (UniProt P80303) | -0.003 | 0.018 | 0.014 | -0.018 | 0.011 | -0.015 | -0.017 | 0.003 | 0.003 | 0.007 | 0.025 | 0.002 | -0.023 | 0.01 | 0.009 | 0.04 | -0.006 | 0 | -0.015 | -0.014 |
| NEK7 (UniProt Q8TDX7) | -0.004 | 0.042 | -0.083 | 0 | 0.01 | 0.053 | 0.103 | 0.011 | -0.005 | 0.032 | 0.041 | -0.041 | 0.063 | -0.016 | 0.034 | -0.015 | -0.048 | -0.043 | 0.053 | 0.002 |
| NCAPG (UniProt Q9BPX3) | -0.008 | -0.018 | -0.004 | -0.01 | -0.007 | 0.006 | -0.026 | 0.002 | 0.013 | -0.011 | 0.006 | 0.015 | 0.027 | -0.015 | -0.026 | -0.009 | -0.02 | 0.014 | 0.018 | 0.024 |
| MRPL58 (UniProt Q14197) | 0.025 | -0.005 | 0.054 | -0.003 | 0.01 | -0.002 | -0.025 | -0.078 | 0.043 | -0.012 | 0.025 | 0.032 | -0.022 | 0.006 | -0.013 | 0.089 | -0.034 | -0.035 | 0.032 | 0.053 |
